Exocytosis inh: blocks lytic granule exocytosis | hit rate 0.66% among 360,000 | inhibition, % at 10 µM | TALL-104 LAMP-1 surface exposure, flow cytometry; cells stimulated with thapsigargin and PMA | AID 651702;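 active = inhibition above about 55%, limit read from the data; inconclusive = no clear call, values can overlap the other calls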
PfM18AAP inh: blocks P. falciparum M18 aspartyl aminopeptidase; recombinant PfM18AAP, H-Glu-NHMec fluorogenic cleavage; inhibition, % at 7.35 µM; hit rate 1.2% among 290,000; AID 1822;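 active = inhibition above the campaign mean inhibition over all tested compounds plus 3 SD, cut at about 28% in these data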
JMJD2C inh: inhibitors of human GASC-1 (JMJD2C) demethylase. inhibition, % at 2.35 µM. GST-JMJD2C(1-420) H3K9me3 demethylation, DELFIA europium. hit rate 0.069% among 330,000;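 active = more than half of a compound's replicate wells show inhibition beyond 50%, single wells judged on their own value; inconclusive = some, but no more than half, of replicates pass 50% inhibition; inactive = no replicate passes 50% inhibition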;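 also: signal counts dimethyl H3K9 product captured on neutravidin plate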
Target sequence (Q9H3R0 1-420 limits assumed): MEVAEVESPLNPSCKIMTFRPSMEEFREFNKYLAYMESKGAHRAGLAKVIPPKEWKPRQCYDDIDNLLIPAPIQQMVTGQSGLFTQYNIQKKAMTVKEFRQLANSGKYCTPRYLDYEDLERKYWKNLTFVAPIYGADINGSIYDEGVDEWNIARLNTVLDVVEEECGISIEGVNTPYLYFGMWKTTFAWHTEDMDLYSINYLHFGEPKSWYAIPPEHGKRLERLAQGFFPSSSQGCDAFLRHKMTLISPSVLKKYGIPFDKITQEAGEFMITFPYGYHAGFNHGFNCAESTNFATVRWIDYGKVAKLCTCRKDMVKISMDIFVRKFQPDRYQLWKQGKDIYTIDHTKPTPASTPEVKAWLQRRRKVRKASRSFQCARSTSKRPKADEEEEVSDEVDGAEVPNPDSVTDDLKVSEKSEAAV
beta cell repl: MIN6 beta-cell proliferation induction; MIN6 cells proliferation, ATPlite luminescence, 48 h; cells starved in 0.2% serum; 100% = growth in 10% serum; proliferation, % at 10 µM; hit rate 0.29% among 330,000; AID 2380;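 active = compounds whose signal lies at least 3.5 SD above the mean of all wells on their plate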
ALR H2O2 inh: human ALR oxidase inhibition via reduced H2O2; purified ALR, DTT oxidation, H2O2 HRP-luminol luminescence; hit rate 3.8% among 290,000; inhibition, % (concentration not given with the values); P55789;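 active = mean replicate inhibition above about 79%, with every replicate also reaching it, limit read from the data; inconclusive = only one of the two criteria met; inactive = mean below limit and not every replicate reaching it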
SMARCA2 activ: activators of SMARCA2 function; MG213 cells, MMTV-luciferase reporter, dexamethasone, overnight; activation, % at 9.1 µM; hit rate 1% among 370,000; in the data active = activation above about 7.8%
Large screens that a line does not name were inactive. The list is not random: actives were taken first. Their share in the collection is about 5.4%.

COc1ccc(N2C(=O)/C(=C\c3ccco3)N=C2SCC(=O)NC(C)(C)C)cc1Cl	none (no result: ALR H2O2 inh)
CCCCS(=O)(=O)N1CCCc2nc(CC)c(CC)cc21	none (no result: Exocytosis inh, PfM18AAP inh, JMJD2C inh, beta cell repl, ALR H2O2 inh)
CNC(=S)N(CCc1c(C)[nH]c2ccccc12)Cc1cccnc1	ALR H2O2 inh 99.9
COC(=O)c1cccc2c([N+](=O)[O-])c(NC(C)=O)cc(C(=O)OC)c12	none (no result: Exocytosis inh, PfM18AAP inh, JMJD2C inh, beta cell repl, ALR H2O2 inh)
Cc1ccc(CN2CCN(CC(=O)NC(C)CCc3ccccc3)C2=O)cc1 (configuration not stated)	none
CC(=O)NNc1nc(-c2ccc(NC(C)=O)cc2)cs1	PfM18AAP inh 31, ALR H2O2 inh 99
O=C1CCCC2=C1C(c1ccc(O)c(O)c1)Nc1ccc3ccccc3c12 (configuration not stated)	ALR H2O2 inh 98.4 (no result: PfM18AAP inh)
CCc1ccc(-c2nc(CSCC(=O)N3CCN(c4ccccn4)CC3)c(C)o2)cc1	ALR H2O2 inh 85.1
COc1ccccc1NCCC(=O)O	none (no result: ALR H2O2 inh)
O=C(NCc1ccco1)C1CCCN(S(=O)(=O)c2ccc([N+](=O)[O-])cc2)C1 (configuration not stated)	none (no result: Exocytosis inh, PfM18AAP inh, JMJD2C inh, beta cell repl, ALR H2O2 inh)
COC(=O)C(C)Oc1ccc(-c2nccc(-c3cccs3)n2)cc1 (configuration not stated)	none
CC(=O)OCCCNc1cc(Sc2ccc(C)cc2)c2nonc2c1[N+](=O)[O-]	none
Cc1noc(C)c1CSCC(=O)Nc1nc2ccc(S(C)(=O)=O)cc2s1	ALR H2O2 inh 97.4 (no result: PfM18AAP inh)
CCOc1ccc(/C=C(\C#N)C(=O)c2c(C)[nH]c3ccccc23)cc1OC	none
CC(=O)NC(C)C(c1cccs1)N1CCN(c2ccccc2)CC1 (configuration not stated)	ALR H2O2 inh 98.9
CCOc1cc(/C=N/NC(=O)CSc2cccc3cccnc23)ccc1O	ALR H2O2 inh 99
Cc1ccc(Nc2nnc(SCC(=O)NC(Cc3c[nH]c4ccccc34)C(=O)O)s2)cc1 (configuration not stated)	ALR H2O2 inh 94
CCOc1ccc(C(=O)CCC(=O)NNC(=O)CCN2CCN(c3ccccc3)CC2)cc1	ALR H2O2 inh 95.1 (no result: PfM18AAP inh)
CC(C)C(C)NC(=O)CSc1nc2scc(-c3ccco3)c2c(=O)n1-c1ccccc1 (configuration not stated)	ALR H2O2 inh 96.1
Cn1cccc1C(=O)OCc1csc(-c2ccccc2)n1	ALR H2O2 inh 96
Oc1ccccc1C=NC(N=Cc1ccccc1O)c1ccccc1O (configuration not stated)	none (no result: Exocytosis inh, PfM18AAP inh, JMJD2C inh, beta cell repl, ALR H2O2 inh)
O=[N+]([O-])c1cccc(NCCCN2CCC(C(O)(c3ccccc3)c3ccccc3)CC2)c1	none (no result: Exocytosis inh, PfM18AAP inh, JMJD2C inh, beta cell repl, ALR H2O2 inh)
CCc1nnc(NS(=O)(=O)c2ccc(N/C=C\C(=O)c3cccc(OC)c3)cc2)s1	SMARCA2 activ 7.9
O=C(c1c(O)cc(O)cc1O)C1c2c(cc(O)c3c2O[C@H](c2ccc(O)cc2)[C@@H](O)C3)OC1c1ccc(O)cc1 (some centres not stated)	ALR H2O2 inh 98.9 (no result: PfM18AAP inh)
Cc1ccc(SCc2c(C(=O)N/N=C/c3ccc4c(c3)OCO4)nnn2-c2nonc2N)cc1	Exocytosis inh 79
Fc1ccc(CN2CCN(c3ncc(Cc4ccccc4)cn3)CC2)c(Cl)c1	none (no result: Exocytosis inh, PfM18AAP inh, JMJD2C inh, beta cell repl, ALR H2O2 inh)
CCCCOc1ccc(C(=O)NC2CCCCN(Cc3cccc(Cl)c3)C2=O)cc1 (configuration not stated)	none (no result: Exocytosis inh, PfM18AAP inh, JMJD2C inh, beta cell repl, ALR H2O2 inh)
CN(C)c1ccc(CNn2cnnc2SCC(=O)NC(C)(C)C)cc1	none (no result: ALR H2O2 inh)
CC(=O)c1ccc(NC(=O)N2CCN(c3ccc(C)cc3)C(C)C2)cc1 (configuration not stated)	ALR H2O2 inh 96
Cc1ccc(CNC(=O)C(Cc2ccccc2)NS(=O)(=O)c2ccc3c(c2)CCC(=O)N3)cc1 (configuration not stated)	none
Cc1ccc(NS(=O)(=O)c2ccc(C3CCCCC3)cc2)cc1	none
CCCCNC(=O)C1CCCN1C(=O)Nc1cc(Cl)cc(Cl)c1 (configuration not stated)	none (no result: Exocytosis inh, PfM18AAP inh, JMJD2C inh, beta cell repl, ALR H2O2 inh)
COc1cc(/C=N/Nc2ccc(C(=O)O)cc2)cc(OC)c1OC	none
O=[N+]([O-])c1ccc(CNc2ccc(F)cc2)s1	ALR H2O2 inh 98.7
CCOC(=O)[C@]12CCC=C1N(CCC1=CCCCC1)C(=O)[C@H](CC(=O)N1CCOCC1)C2	none (no result: PfM18AAP inh, JMJD2C inh, beta cell repl, ALR H2O2 inh)
COC(=O)[C@H](C(C)C)N(CCCc1cn(Cc2ccc(C)cc2)nn1)S(=O)(=O)c1ccccc1Br	none (no result: Exocytosis inh, PfM18AAP inh, JMJD2C inh, beta cell repl, ALR H2O2 inh)
Cc1ccc(Sc2ccc(S(=O)(=O)Nc3ccc(C(=O)O)cc3)cc2)cc1C	ALR H2O2 inh 98 (no result: PfM18AAP inh)
Nc1nc(=O)n(C2CCC(CO)O2)cc1F (configuration not stated)	none (no result: PfM18AAP inh, JMJD2C inh, beta cell repl, ALR H2O2 inh)
Cc1ccc(NC(=S)NNC(=O)CSc2nc3ccccc3c(=O)n2-c2ccc(Cl)cc2)cc1	none (no result: Exocytosis inh, PfM18AAP inh, JMJD2C inh, beta cell repl, ALR H2O2 inh)
CC(C)n1nnnc1C1c2ccccc2C(=O)N1CCc1c[nH]c2ccccc12 (configuration not stated)	none (no result: PfM18AAP inh, JMJD2C inh, beta cell repl, ALR H2O2 inh)
C/C(=N\NC(=O)CSc1nnc(C)s1)c1ccc(O)cc1	ALR H2O2 inh 99
CN(CCO)c1ccc2c(c1)Oc1ccccc1CN(Cc1cn(Cc3ccc(F)cc3)nn1)S2(=O)=O	none (no result: Exocytosis inh, PfM18AAP inh, JMJD2C inh, beta cell repl, ALR H2O2 inh)
CC(C)(C)NC(=O)C(c1ccc(C(F)(F)F)cc1)n1c(=O)c(-c2ccco2)nc2ccccc21 (configuration not stated)	none (no result: PfM18AAP inh, JMJD2C inh, beta cell repl, ALR H2O2 inh)
Cn1c(SCC(=O)Nc2ccc(C(N)=O)cc2)nc2c(c1=O)SCC2	ALR H2O2 inh 99

High-throughput results (PubChem BioAssay)
